Measurements taken from PubChem BioAssay (NCATS).
Records with an inconclusive call do not appear. Activity calls are given as the source filed them. Calls come from the whole dose curve; as a rule, active = well fitted cell-killing curve with a large enough effect; inconclusive = small, poorly fitted or top-dose-only effect, or effect the other way; inactive = flat fitted curve, though single readings scatter. Where a SMILES comes first, the peptide text is derived from it.

Tests used:
Assay in all cases: Primary qHTS to identify gynecologic anti-cancer compounds using libraries of approved drugs and bioactive compounds (AID 1345084); note: nearly all actives have a fitted effect of over 55% in size
Settings in all cases: Gynecologic cancer cell panel viability, ATPlite luminescence, 48 h; series mostly up to 57.5 µM
[1] = test system: OV90
Procedure, shortened: (§1)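 48 h compound exposure at 37 C, 5% CO2; five-point qHTS. ATPlite luminescence readout of cell ATP.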

[2] = test system: PA-1
Procedure, shortened: as §1

[3] = test system: SKOV3
Procedure, shortened: as §1

[4] = test system: Tov-21-G
Procedure, shortened: as §1

[5] = test system: Tov112D
Procedure, shortened: as §1
% is set by controls: 0 for no effect and ±100 for the full control effect.

C=C1C(=O)O[C@@H]2C[C@]3(C)[C@@H](CCC(C)=O)[C@@H]3C[C@H]12
inactive: Potency [1] | Potency [2] | Potency [3] | Potency [4] | Potency [5]

CC(O)C(=O)/C=C/C=C/C(=O)OC1C=C2COC(=O)C2(O)C2(C)CCCC(C)(C)C12 (configuration not stated)
inactive: Potency [1] | Potency [2] | Potency [3] | Potency [4] | Potency [5]

Cc1ccccc1-n1nc(-c2c(-c3ccc(F)cc3)nn3c2NC[C@@H](CO)C3)ccc1=O
inactive: Potency [1] | Potency [2] | Potency [3] | Potency [4] | Potency [5]

CC1(C)CC[C@]2(C(=O)O[C@@H]3O[C@H](CO[C@@H]4O[C@H](CO)[C@@H](O)[C@H](O)[C@H]4O)[C@@H](O)[C@H](O[C@@H]4O[C@H](CO)[C@@H](O)[C@H](O)[C@H]4O)[C@H]3O)CC[C@]3(C)C(=CCC4[C@@]5(C)CC[C@H](O[C@@H]6OC[C@@H](O)[C@H](O)[C@H]6O)[C@@](C)(C(=O)O)C5CC[C@]43C)[C@@H]2C1 (some centres not stated)
inactive: activity change, negative = cytotoxicity [1] 1.75% [at 11.6 µM] | activity change, negative = cytotoxicity [2] 0.621% [at 11.6 µM] | activity change, negative = cytotoxicity [3] 10.7% [at 11.6 µM] | activity change, negative = cytotoxicity [4] 10.6% [at 11.6 µM] | activity change, negative = cytotoxicity [5] 3.57% [at 11.6 µM]

O=C(/C=C/c1ccc(O)c(O)c1)OC[C@H]1O[C@@H](OC2CCCCC2O)[C@H](O)[C@@H](O)[C@@H]1O (some centres not stated)
inactive: Potency [1] | Potency [2] | Potency [3] | Potency [4] | Potency [5]

C=C(CCO)C(=O)OCC1OCC(OC(=O)C(=C)CCO[C@@H]2O[C@H](CO)[C@@H](O)[C@H](O)[C@H]2O)C(O)C1O (some centres not stated)
inactive: Potency [1] | Potency [2] | Potency [3] | Potency [4] | Potency [5]

COc1cnc(-n2cnc(C)n2)c2[nH]cc(C(=O)C(=O)N3CCN(C(=O)c4ccccc4)CC3)c12
inactive: Potency [1] | Potency [2] | Potency [3] | Potency [4] | Potency [5]

CC1=C[C@H]2[C@@H](CC1=O)[C@H](C)C[C@H](O)[C@H]2C(C)C
inactive: Potency [1] | Potency [2] | Potency [3] | Potency [4] | Potency [5]

CC1CCC2C(C)(C)[C@H](O)CC[C@]2(C)C12Cc1c(O)cc3c(c1O2)CN(C(CCC(=O)O)C(=O)O)C3=O (some centres not stated)
inactive: Potency [1] | Potency [2] | Potency [3] | Potency [4] | Potency [5]

CC1(C)CC[C@]2(C(=O)O)CC[C@]3(C)C(=CCC4[C@@]5(C)C[C@@H](O)[C@H](O)[C@@](C)(CO)C5CC[C@]43C)C2C1 (some centres not stated)
inactive: Potency [1] | Potency [2] | Potency [3] | Potency [4] | Potency [5]

C[C@@H]1C[C@@H](O)[C@@]23CO[C@]2(CO)CCC[C@@H]3[C@@]12C[C@@H](c1ccoc1)OC2=O
inactive: Potency [1] | Potency [2] | Potency [3] | Potency [4] | Potency [5]

CN1CCN(C(=O)c2cc3cc(Cl)ccc3[nH]2)CC1
inactive: Potency [1] | Potency [2] | Potency [3] | Potency [4] | Potency [5]

c1cc(-c2cc(C3CCNCC3)[nH]n2)ccn1
inactive: Potency [1] | Potency [2] | Potency [3] | Potency [4] | Potency [5]

C[C@]1(OC(=O)/C=C\c2ccc(O)cc2)C[C@@H](O)[C@]2(O)C=CO[C@@H](O[C@@H]3O[C@H](CO)[C@@H](O)[C@H](O)[C@H]3O)C12 (some centres not stated)
inactive: Potency [1] | Potency [2] | Potency [3] | Potency [4] | Potency [5]

COC(=O)C1=CO[C@@H](O[C@@H]2O[C@H](CO)[C@@H](O)[C@H](O)[C@H]2O)[C@@H]2[C@@H](CO)[C@@H](O)C(O)[C@H]12 (some centres not stated)
inactive: Potency [1] | Potency [2] | Potency [3] | Potency [4] | Potency [5]

COc1ccc(C2C(C(=O)O)C(C(=O)O)C2c2ccc(OC)cc2O[C@@H]2O[C@H](CO)[C@@H](O)[C@H](O)[C@H]2O)c(O[C@@H]2O[C@H](CO)[C@@H](O)[C@H](O)[C@H]2O)c1 (some centres not stated)
inactive: Potency [1] | Potency [2] | Potency [3] | Potency [4] | Potency [5]

Cc1occc(=O)c1O[C@@H]1O[C@H](COC(=O)CC(C)(O)CC(=O)O)[C@@H](O)[C@H](O)[C@H]1O (some centres not stated)
inactive: Potency [1] | Potency [2] | Potency [3] | Potency [4] | Potency [5]

Nc1nc(COC(=O)c2ccc([N+](=O)[O-])cc2)nc(Nc2ccccc2)n1
inactive: Potency [1] | Potency [2] | Potency [3] | Potency [4] | Potency [5]

CC(=O)NC(Cc1ccccc1)C(=O)NC(C(=O)O)C(C)C (stereo not drawn) (Ac-Phe-Val-OH; configuration not given here)
inactive: Potency [1] | Potency [2] | Potency [3] | Potency [4] | Potency [5]

CN(C)C(=O)C(O)C(Cc1ccccc1)NC(=O)c1cc2cc(Cl)ccc2[nH]1 (configuration not stated)
inactive: Potency [1] | Potency [2] | Potency [3] | Potency [5]

COC(=O)c1[nH]c(=O)c2ccccc2c1-c1ccc[nH]1
inactive: Potency [1] | Potency [2] | Potency [4]

CC1OC(O[C@H]2CC[C@@]3(C)C(CC[C@]4(C)C3CC=C3C5CC(C)(C)CC[C@]5(C(=O)OC5OC(CO)C(OC6OCC(OC7OCC(O)C(O)C7O)C(O)C6O)C(O)C5O)CC[C@]34C)C2(C)C)C(O)C(O)C1OC1OC(CO)C(O)C(OC2OC(CO)C(O)C(O)C2O)C1O (some centres not stated)
inactive: activity change, negative = cytotoxicity [1] -14.5% [at 6.55 µM] | activity change, negative = cytotoxicity [2] -1.37% [at 6.55 µM] | activity change, negative = cytotoxicity [3] 3.95% [at 6.55 µM] | activity change, negative = cytotoxicity [4] -4.11% [at 6.55 µM] | activity change, negative = cytotoxicity [5] -3.05% [at 6.55 µM]
